# This is part of a sample that, as a whole, favours compounds with a hit. Of some 83,000 tested, about 20% had one in any assay.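 Values shown are percent growth following 48 h exposure of cells in 96-well plates to a single concentration of compound; below 10 was considered active.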 Unmarked numbers belong to inactive results. Activity calls are given as the source filed them.
# Columns and labels:
# Assay in all cases: NCI-60 one-dose screen, 48 h (100 = growth as untreated, 0 = no growth, -100 = all killed)
# Settings in all cases: 10 µM unless noted
# [1] = test system: DU-145 prostate
# [2] = test system: K-562 leukemia
# [3] = test system: MALME-3M melanoma
# [4] = test system: MDA-MB-231 breast
# [5] = test system: RXF 393 renal
# [6] = test system: SF-268 CNS
# [7] = test system: SF-295 CNS
# [8] = test system: SF-539 CNS
# [9] = test system: UACC-257 melanoma
# [10] = test system: M14 melanoma
# [11] = test system: HCT-15 colon
# [12] = test system: HT29 colon
# [13] = test system: SNB-75 CNS
# [14] = test system: SNB-19 CNS
# [15] = test system: U251 CNS
# [16] = test system: PC-3 prostate
# [17] = test system: SK-MEL-5 melanoma
# [18] = test system: UACC-62 melanoma
# [19] = test system: LOX IMVI melanoma
# [20] = test system: SK-MEL-28 melanoma
Compound,growth [1],growth [2],growth [3],growth [4],growth [5],growth [6],growth [7],growth [8],growth [9],growth [10],growth [11],growth [12],growth [13],growth [14],growth [15],growth [16],growth [17],growth [18],growth [19],growth [20]
O=C1/C(=C/c2cccc(Br)c2)COc2ccc(O)c(O)c21,-7.02% (active),10.3%,-44.9% (active),-26.7% (active),-56.5% (active),-23.9% (active),34.8%,-85.4% (active),10.9%,-5.09% (active),-7.69% (active),2.91% (active),15.1%,1.36% (active),-85.3% (active),-35.1% (active),23.3%,-72.2% (active),-90.8% (active),-17.2% (active)
COc1cc(/C=C2\CN(S(=O)(=O)c3ccc(C)cc3)C/C(=C\c3cc(CN4CCCC4)c(O)c(OC)c3)C2=O)cc(CN2CCCC2)c1O,-12.5% (active),1.26% (active),-81.5% (active),-20.3% (active),-87.8% (active),1.82% (active),-40.3% (active),-55.6% (active),57.7%,-66.4% (active),-2.28% (active),-60.7% (active),34.3%,15.6%,-74.5% (active),-20.2% (active),-17.5% (active),34.3%,-92.5% (active),10.3%
Cc1cc(C(=O)Nc2cc(Nc3ncccc3-c3ncnc4nc[nH]c34)ccc2F)cc(C(C)(C)C#N)c1,60%,6.28% (active),12.9%,17%,88.5%,64.7%,68.6%,33.9%,24.5%,5.3% (active),42.7%,24.1%,79.5%,61.8%,51.1%,57.8%,27.1%,3.75% (active),-9.5% (active),10.9%
C#Cc1cccc(Nc2ncnc3ccc(-c4cnc(Cl)c(NS(C)(=O)=O)c4)cc23)c1,2.5% (active),11.2%,-35.5% (active),-6.68% (active),-54.9% (active),-30.1% (active),-31.9% (active),-38.4% (active),-9.67% (active),-26.7% (active),-32.2% (active),-21.1% (active),-21.8% (active),-24.3% (active),-61.6% (active),-7.01% (active),-95.6% (active),-67.9% (active),-53.4% (active),-12.1% (active)
Nc1nc(Nc2ccc([N+](=O)[O-])cc2O)nc(C(Cl)(Cl)Cl)n1,97.3%,28.7%,84.9%,86.9%,76.1%,64.4%,93.2%,58%,85.7%,74.6%,53.3%,106%,62.6%,80.2%,73.3%,91.6%,72.7%,41.1%,44.8%,60%
N#C/C(=C/C=C/c1ccccc1)S(=O)c1ccccc1 (stereo not given),-89.5% (active),5.48% (active),-30.2% (active),-54.2% (active),-84% (active),-31.3% (active),-28.8% (active),-74.5% (active),-33.9% (active),-55.5% (active),-9.4% (active),-6% (active),20.8%,-5.13% (active),-81.5% (active),-34.1% (active),-84.7% (active),-57% (active),-80.7% (active),-67.9% (active)
CCOC(=O)c1c(Nc2nc3ccccc3s2)sc2c1CCC(=O)C2,84.8%,10.2%,93.9%,79.4%,83.6%,71%,86.3%,46.8%,92.7%,58.6%,45.1%,55.4%,74.8%,45.8%,20.5%,22.2%,61.2%,43.1%,40.1%,108%
